# In the supplement of paper PMC4466140:
# Experiments:
# Test in all cases: SPOT peptide array binding signal intensity (averaged, normalized) (arbitrary units (background-subtracted, floor 0; scale differs between SH3 domains)); higher = stronger binding of the SH3 domain to the peptide
# AgAbp1 = molecular target: AgAbp1
# Method in brief: (§1)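 GST-fused SH3 domains from four yeast species were expressed in E. coli BL21(DE3), purified on glutathione Sepharose and incubated at 10 μg/ml overnight at 4°C in TBS-based blocking buffer on cellulose membranes carrying synthetic 15-mer peptides, with cysteines replaced by serines. Bound protein was detected with anti-GST antibody, an HRP anti-mouse secondary and luminol, then imaged and quantified with Genespotter. Binding signal is the normalized, background-subtracted spot intensity averaged over replicates, in arbitrary units that differ between domains.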
# AgBbc1 = molecular target: AgBbc1
# Method in brief: as §1
# AgBem1-D1 = molecular target: AgBem1-D1
# Method in brief: as §1
# AgBzz1-D1 = molecular target: AgBzz1-D1
# Method in brief: as §1
# AgBzz1-D2 = molecular target: AgBzz1-D2
# Method in brief: as §1
# AgCyk3 = molecular target: AgCyk3
# Method in brief: as §1
# AgFus1 = molecular target: AgFus1
# Method in brief: as §1
# AgHof1 = molecular target: AgHof1
# Method in brief: as §1
# AgHse1 = molecular target: AgHse1
# Method in brief: as §1
# AgLsb1 = molecular target: AgLsb1
# Method in brief: as §1
# AgLsb4 = molecular target: AgLsb4
# Method in brief: as §1
# AgMyo5 = molecular target: AgMyo5
# Method in brief: as §1
# AgNbp2 = molecular target: AgNbp2
# Method in brief: as §1
# AgRvs167 = molecular target: AgRvs167
# Method in brief: as §1
# AgSho1 = molecular target: AgSho1
# Method in brief: as §1
# AgSla1-D1-D2 = molecular target: AgSla1-D1-D2
# Method in brief: as §1
# AgSla1-D3 = molecular target: AgSla1-D3
# Method in brief: as §1
# CaAbp1-D1 = molecular target: CaAbp1-D1
# Method in brief: as §1
# CaAbp1-D2 = molecular target: CaAbp1-D2
# Method in brief: as §1
# CaBbc1 = molecular target: CaBbc1
# Method in brief: as §1
# CaBem1-D1 = molecular target: CaBem1-D1
# Method in brief: as §1
# CaBzz1-D1 = molecular target: CaBzz1-D1
# Method in brief: as §1
# CaBzz1-D2 = molecular target: CaBzz1-D2
# Method in brief: as §1
# CaCyk3 = molecular target: CaCyk3
# Method in brief: as §1
# CaFus1 = molecular target: CaFus1
# Method in brief: as §1
# CaHof1 = molecular target: CaHof1
# Method in brief: as §1
# CaHse1 = molecular target: CaHse1
# Method in brief: as §1
# CaLsb1 = molecular target: CaLsb1
# Method in brief: as §1
# CaLsb4 = molecular target: CaLsb4
# Method in brief: as §1
# CaMyo5 = molecular target: CaMyo5
# Method in brief: as §1
# CaNbp2 = molecular target: CaNbp2
# Method in brief: as §1
# CaRvs167 = molecular target: CaRvs167
# Method in brief: as §1
# CaRvs167-3 = molecular target: CaRvs167-3
# Method in brief: as §1
# CaSho1 = molecular target: CaSho1
# Method in brief: as §1
# CaSla1-D1-D2 = molecular target: CaSla1-D1-D2
# Method in brief: as §1
# CaSla1-D3 = molecular target: CaSla1-D3
# Method in brief: as §1
# ScAbp1 = molecular target: ScAbp1
# Method in brief: as §1
# ScBbc1 = molecular target: ScBbc1
# Method in brief: as §1
# ScBem1-D1 = molecular target: ScBem1-D1
# Method in brief: as §1
# ScBzz1-D1 = molecular target: ScBzz1-D1
# Method in brief: as §1
# ScBzz1-D2 = molecular target: ScBzz1-D2
# Method in brief: as §1
# ScCyk3 = molecular target: ScCyk3
# Method in brief: as §1
# ScFus1 = molecular target: ScFus1
# Method in brief: as §1
# ScHof1 = molecular target: ScHof1
# Method in brief: as §1
# ScHse1 = molecular target: ScHse1
# Method in brief: as §1
# ScLsb1 = molecular target: ScLsb1
# Method in brief: as §1
# ScLsb2 = molecular target: ScLsb2
# Method in brief: as §1
# ScLsb3 = molecular target: ScLsb3
# Method in brief: as §1
# ScLsb4 = molecular target: ScLsb4
# Method in brief: as §1
# ScMyo3 = molecular target: ScMyo3
# Method in brief: as §1
# ScMyo5 = molecular target: ScMyo5
# Method in brief: as §1
# ScNbp2 = molecular target: ScNbp2
# Method in brief: as §1
# ScPex13 = molecular target: ScPex13
# Method in brief: as §1
# ScRvs167 = molecular target: ScRvs167
# Method in brief: as §1
# ScSho1 = molecular target: ScSho1
# Method in brief: as §1
# ScSla1-D1-D2 = molecular target: ScSla1-D1-D2
# Method in brief: as §1
# ScSla1-D3 = molecular target: ScSla1-D3
# Method in brief: as §1
# SpAbp1-D1 = molecular target: SpAbp1-D1
# Method in brief: as §1
# SpBbc1 = molecular target: SpBbc1
# Method in brief: as §1
# SpBzz1-D1 = molecular target: SpBzz1-D1
# Method in brief: as §1
binder,measurement,setting,value
QFDLKMPSKPIHNLK,SPOT peptide array binding signal intensity,AgAbp1,≤ 0
same,SPOT peptide array binding signal intensity,AgBbc1,0.5
same,SPOT peptide array binding signal intensity,AgBem1-D1,103
same,SPOT peptide array binding signal intensity,AgBzz1-D1,3.5
same,SPOT peptide array binding signal intensity,AgBzz1-D2,≤ 0
same,SPOT peptide array binding signal intensity,AgCyk3,≤ 0
same,SPOT peptide array binding signal intensity,AgFus1,48.5
same,SPOT peptide array binding signal intensity,AgHof1,≤ 0
same,SPOT peptide array binding signal intensity,AgHse1,85.5
same,SPOT peptide array binding signal intensity,AgLsb1,≤ 0
same,SPOT peptide array binding signal intensity,AgLsb4,3.5
same,SPOT peptide array binding signal intensity,AgMyo5,≤ 0
same,SPOT peptide array binding signal intensity,AgNbp2,63.5
same,SPOT peptide array binding signal intensity,AgRvs167,0.333
same,SPOT peptide array binding signal intensity,AgSho1,57
same,SPOT peptide array binding signal intensity,AgSla1-D1-D2,≤ 0
same,SPOT peptide array binding signal intensity,AgSla1-D3,≤ 0
same,SPOT peptide array binding signal intensity,CaAbp1-D1,≤ 0
same,SPOT peptide array binding signal intensity,CaAbp1-D2,≤ 0
same,SPOT peptide array binding signal intensity,CaBbc1,9.5
same,SPOT peptide array binding signal intensity,CaBem1-D1,25
same,SPOT peptide array binding signal intensity,CaBzz1-D1,≤ 0
same,SPOT peptide array binding signal intensity,CaBzz1-D2,8
same,SPOT peptide array binding signal intensity,CaCyk3,1.5
same,SPOT peptide array binding signal intensity,CaFus1,446
same,SPOT peptide array binding signal intensity,CaHof1,≤ 0
same,SPOT peptide array binding signal intensity,CaHse1,49.8
same,SPOT peptide array binding signal intensity,CaLsb1,≤ 0
same,SPOT peptide array binding signal intensity,CaLsb4,142
same,SPOT peptide array binding signal intensity,CaMyo5,8
same,SPOT peptide array binding signal intensity,CaNbp2,202
same,SPOT peptide array binding signal intensity,CaRvs167,1.67
same,SPOT peptide array binding signal intensity,CaRvs167-3,≤ 0
same,SPOT peptide array binding signal intensity,CaSho1,376
same,SPOT peptide array binding signal intensity,CaSla1-D1-D2,68
same,SPOT peptide array binding signal intensity,CaSla1-D3,77
same,SPOT peptide array binding signal intensity,ScAbp1,≤ 0
same,SPOT peptide array binding signal intensity,ScBbc1,0.25
same,SPOT peptide array binding signal intensity,ScBem1-D1,≤ 0
same,SPOT peptide array binding signal intensity,ScBzz1-D1,≤ 0
same,SPOT peptide array binding signal intensity,ScBzz1-D2,3.5
same,SPOT peptide array binding signal intensity,ScCyk3,≤ 0
same,SPOT peptide array binding signal intensity,ScFus1,70
same,SPOT peptide array binding signal intensity,ScHof1,0.5
same,SPOT peptide array binding signal intensity,ScHse1,57
same,SPOT peptide array binding signal intensity,ScLsb1,9
same,SPOT peptide array binding signal intensity,ScLsb2,1
same,SPOT peptide array binding signal intensity,ScLsb3,74
same,SPOT peptide array binding signal intensity,ScLsb4,21
same,SPOT peptide array binding signal intensity,ScMyo3,≤ 0
same,SPOT peptide array binding signal intensity,ScMyo5,≤ 0
same,SPOT peptide array binding signal intensity,ScNbp2,79.5
same,SPOT peptide array binding signal intensity,ScPex13,23.8
same,SPOT peptide array binding signal intensity,ScRvs167,2.83
same,SPOT peptide array binding signal intensity,ScSho1,198
same,SPOT peptide array binding signal intensity,ScSla1-D1-D2,59
same,SPOT peptide array binding signal intensity,ScSla1-D3,150
same,SPOT peptide array binding signal intensity,SpAbp1-D1,0.5
same,SPOT peptide array binding signal intensity,SpBbc1,1.5
same,SPOT peptide array binding signal intensity,SpBzz1-D1,104
